{"source": "PubChem BioAssay (EPA / NIEHS)", "note": "Calls of active or inactive are those of the source. How the source made its calls: active means hit-call score of the fitted dose curve at least 0.9, where 1 is the maximum; inactive means score below 0.9."}
{"read-out": "HGF (gene 3082)", "assay": "LTEA_HepaRG_HGF: Life Technologies and Expression Analysis (LTEA) Assay for Hepatocyte Growth Facto (HGF) using HepaRG (AID 2283505)", "conditions": "mRNA level, 48 h; actives raise or lower the signal", "protocol": "LTEA_HepaRG is a cell based, multiplexed-readout assay that uses HepaRG, a human liver cell line, with measurements taken at 48 hours after chemical dosing on a 96-well plate.LTEA_HepaRG_HGF is one of 102 assay component(s) measured in the LTEA HepaRG cell culture assay. It is a marker of Cell proliferation, survival, death.Data from the assay component LTEA_HepaRG_HGF was analyzed into 1 endpoint. This assay endpoint, LTEA_HepaRG_HGF, was analyzed with bidirectional fitting relative to DMSO as the negative control and baseline of activity. Using a type of inducible reporter, measures of mRNA induction for gain or loss-of-signal activity can be used to understand regulation of transcription factor activity. To generalize the intended target to other relatable targets, this assay endpoint is annotated to the growth factor intended target family, where the subfamily is hepatocyte growth factor.\nA total of 1060 chemcials from the ToxCast library were tested in eight-point concentration-response experiments. Cell culture and cytotoxicity assays were conducted at Thermo Fisher Scientific's Custom Services facility (Madison, WI). A single lot of human HepaRG cells (Thermo Fisher Scientific, Frederick, MD) was used for the cell culture experiments. 96-well format collagen type I coated plates of human HepaRG cells were prepared using established methods. Briefly, cryopreserved HepaRG cells were thawed, plated at a density of approximately 100,000 cells/well in HepaRG Thaw, Plate, and General Purpose media (HPRG770, Thermo Fisher Scientific), and incubated for 48 hours. 0.5% DMSO was selected as vehicle control to balance the requisite need of DMSO in HepaRG cultures to maintain differentiation (for example, baseline metabolism, proportions of hepatocytes vs. cholangiocytes), while enabling further hepatic receptor pathway activation (for example, PXR and CAR) in response to chemical exposure. 48 hours after plating, the culture medium was replaced with HepaRG Serum-Free Incudtion Media. Cells were exposed to each test chemical in duplicate and maintained in CO2 incubators for another 48 hours. Chemical plates were thawed to room temperature and 200x concentrations of treatment groups were prepared. 8-point conentration-reponse curves were made with the highest exposure at 100 uM, followed by half-log dilutions, all in 0.5% DMSO. Each test plate contained variouse controls, induction positive controls (1mM phenobarbital), cytotoxicity positive controls ([…] aflatoxin B1), vehicle controls (0.5% DMSO), and total lysis controls (0.5% DMSO). Cell morphology images were taken using an Essen IncuCyte FLR automated microscope, with six 96-well plates imaged in about 24 minutes. Images were captured and exported and JPEG files. Spent culture media was transfered to black-well plates for the LDH assay, and remaining media was sorted at -80 C for later use. Cells were treated with RLT buffer and frozen until shipped for gene expression analysis. Total RNA was isolated from the cell suspension in 75 uL of Buffer RLT (Qiagen, Germantown, MD 20874) by Quintiles/Expression Analysis (Durham, NC) using a custom isolation procedure. Total RNA from each plate well was transferred to a preamplification plate. Fluidigm's 96.96 Dynamic ArrayTM (Fluidigm, Amsterdam, the Netherlands) technology was used for gene expression analyses by quantitative reverse transcription polymerase chain reaction (qRT-PCR, performed by Quintiles/Expression Analysis, Durham, NC)89. Standard TaqManTM Assays (Applied Biosystems/ThermoFisher Scientific, Foster City, CA) were used to assess the expression of 93 genes selected based on their selectivity and sensitivity to important hepatic receptors known to be modulated by environmental chemicals; importance in human hepatocyte functionality; and hepatotoxicity. […]"}
{"molecule": "CCCCCCCCCCCCOS(=O)(=O)O", "outcome": "inactive"}
{"molecule": "Cc1[nH]nc2c1N=C(c1ccccc1Cl)c1cc([N+](=O)[O-])ccc1N2", "AC50": "2.84 µM (active)"}
{"molecule": "N=C(N)c1ccc(OCCCCCOc2ccc(C(=N)N)cc2)cc1", "AC50": "13.8 µM (active)"}
{"molecule": "CN(Cc1cnc2nc(N)nc(N)c2n1)c1ccc(C(=O)N[C@@H](CCC(=O)O)C(=O)O)cc1", "outcome": "inactive"}
{"molecule": "O=C1NS(=O)(=O)c2ccccc21", "outcome": "inactive"}
{"molecule": "CCC(C)c1ccccc1O", "note": "(stereo not drawn)", "outcome": "inactive"}
{"molecule": "CCCCC=O", "outcome": "inactive"}
{"molecule": "O=C(c1ccccc1)c1ccccc1", "outcome": "inactive"}
{"molecule": "OCC(CO)(CBr)CBr", "outcome": "inactive"}
{"molecule": "CCCCc1oc2ccccc2c1C(=O)c1cc(I)c(OCCN(CC)CC)c(I)c1", "outcome": "inactive"}
{"molecule": "CCCCC(CC)C(=O)O", "note": "(stereo not drawn)", "outcome": "inactive"}
{"molecule": "CCCCCCCCCCCCCCC", "outcome": "inactive"}
{"molecule": "CN(C)CCOC(c1ccccc1)c1ccccc1", "outcome": "inactive"}
